# High-throughput results deposited in PubChem by The Scripps Research Institute Molecular Screening Center.
# FID counter: fluorescent intercalator displacement, NS3 helicase counter-screen; inhibition, % at 7.9 µM; 0.17% of 290,000 active; DNA fluorescent intercalator displacement, fluorescence; in the data active = inhibition above about 37%;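 also: 0% = vehicle and 100% = reference compound; higher means more ethidium bromide displaced from hairpin DNA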
# Ba/F3 V617F tox: reduce viability of Ba/F3 cells dependent on JAK2V617F. Ba/F3 EpoR-JAK2V617F viability, ATP luminescence. 1.1% of 220,000 active. inhibition, % at 5.6 µM. AID 1446;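 active = inhibition above the campaign mean plus 3 SD over all tested compounds, cut at about 24% in these data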;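 also: cytokine-independent growth of Ba/F3 cells driven by EpoR plus mutant JAK2; 0% = DMSO-treated cells and 100% = JAK inhibitor I control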
# GPR7 antagonist: human neuropeptides B/W receptor 1 antagonism | 1.1% of 290,000 active | AID 1861 | GPR7-expressing cells, fluorescence antagonist assay | inhibition, % at 4.4 µM | P48145; in the data active = inhibition above about 16%, passing the limit was not always enough;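 also: cells stimulated with the agonist NPW; 0% = agonist with vehicle and 100% = vehicle without agonist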
# Target sequence (P48145 whole entry, looked up): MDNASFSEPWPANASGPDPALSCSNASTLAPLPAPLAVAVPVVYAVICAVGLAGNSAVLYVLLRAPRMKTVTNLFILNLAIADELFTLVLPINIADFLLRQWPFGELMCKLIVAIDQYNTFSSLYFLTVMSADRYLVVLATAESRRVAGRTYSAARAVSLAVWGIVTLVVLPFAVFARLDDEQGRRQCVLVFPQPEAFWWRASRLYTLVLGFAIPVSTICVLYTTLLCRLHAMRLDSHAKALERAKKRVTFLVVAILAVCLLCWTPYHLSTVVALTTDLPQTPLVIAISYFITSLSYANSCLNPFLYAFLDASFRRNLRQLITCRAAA
# KLF5 inhibitor: suppresses KLF5 promoter-driven expression; DLD-1 KLF5 promoter-luciferase reporter, luminescence; inhibition, % at 5 µM; 0.23% of 290,000 active;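 active = inhibition above a per-plate limit of that plate's mean compound inhibition plus 3 SD, cut at about 60% in these data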;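 also: 0% = DMSO wells and 100% = LY294002 at 200 µM; higher means less KLF5 promoter-driven luciferase light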
# IEC-6 cytotox: IEC-6 cytotoxicity, counter-screen for KLF5 inhibitors; luminescence viability; inhibition, % at 5 µM; 0.78% of 290,000 active; AID 1825;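 also: 0% = plate median of test compound wells and 100% = cytotoxic reference compound wells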
# BaF3 parental: counter-screen for JAK2V617F inhibitors: parental Ba/F3 viability inhibitors | inhibition, % at 5.6 µM | 1.1% of 220,000 active | CellTiter-Glo ATP luminescence;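 active = inhibition above a per-campaign cutoff, the mean inhibition of all tested compounds plus 3 SD, cut at about 27% in these data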;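 also: 0% = DMSO wells and 100% = JAK Inhibitor I control wells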
# BaF3 tox 2: parental Ba/F3 viability inhibition for JAK2V617F counter-screen. shares compounds with Ba/F3 V617F tox. CellTiter-Glo luminescence; cells kept alive by added IL-3. inhibition, % at 5.6 µM. 31% of 580 active. AID 1520;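 active = cell growth inhibition above the hit limit set in the earlier mutant JAK2 cell screen, cut at about 27% in these data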;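 also: plate controls were DMSO-treated cells for no effect and JAK Inhibitor I control wells for full effect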
# JAK2V617F confrm: confirmation: loss of viability in JAK2V617F-dependent Ba/F3 cells; inhibition, % at 5.6 µM; shares compounds with Ba/F3 V617F tox; AID 1521; 66% of 580 active; Ba/F3 EpoR-JAK2V617F viability, CellTiter-Glo luminescence;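 active = mean inhibition above the hit cutoff derived in the earlier primary screen, cut at about 25% in these data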;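 also: 0% = DMSO-treated cells and 100% = JAK inhibitor I control wells; higher means lower luminescence from reduced cell ATP and viability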
# IEC-6 cytotox cf: confirmation of cytotoxic compounds in rat IEC-6 intestinal epithelial cells; shares compounds with IEC-6 cytotox; IEC-6 rat intestinal epithelial viability, luminescence; inhibition, % at 5 µM; 63% of 1,900 active; AID 1907;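 also: 0% = vehicle and 100% = reference cytotoxic drug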
# The depositor's hits bear a star; . = no result shown. Only some compounds are listed: those with a hit (about 2.6% of all), similar ones and a draw of the others. Rule as the data show it, unless noted: active = inhibition above about 22%; inactive = the rest.
SMILES,FID counter,Ba/F3 V617F tox,GPR7 antagonist,KLF5 inhibitor,IEC-6 cytotox,BaF3 parental,BaF3 tox 2,JAK2V617F confrm,IEC-6 cytotox cf
CN(C)S(=O)(=O)c1cccc(NC(=S)NN=C(Cc2ccccc2)Cc2ccccc2)c1,-4,1,2,-17,1,5,.,.,.
COc1ccc(NC(=O)/C(Cl)=C(/Cl)S(=O)(=O)Cc2ccc(C)cc2)cn1,-14,33*,24*,28,23*,5,88*,98*,43*
O=C(c1cc2nc(-c3ccco3)cc(C(F)(F)F)n2n1)N1CCc2ccccc2C1,0,0,-10,-16,-9,5,.,.,.
O=C(CCl)NCc1cc(-c2ccc(Cl)cc2)no1,-2,24*,-19,3,24*,11,12,75*,31*
Nc1ncnc2c1ncn2[C@@H]1O[C@H](CO)[C@@H](O)[C@H]1O,-5,-4,-25,-4,0,5,.,.,.
O=C(Nc1ccccc1)c1cccc(C(F)(F)F)c1,4,2,5,19,14,6,.,.,.
CC(Sc1ccccc1)C(=O)Nc1ccc(N2CCOCC2)cc1 (configuration not stated),-5,1,11,-3,-1,7,.,.,.
COC(=O)C[N+](C)(C)CC#Cc1ccccc1,1,-1,12,-13,-7,8,.,.,.
COc1ccc(N2CCN(C(=S)NCc3ccccc3)CC2)cc1,-8,-1,10,8,-5,6,.,.,.
O=C(CCl)N=c1sccn1Cc1cccc2ccccc12,-11,102*,-10,-15,92*,5,24,99*,17
Cc1cccc(NC2=NC3(CCCCC3)N=C(N)N2)c1C,1,-2,-12,-10,-1,6,.,.,.
COC(=O)c1ccccc1NC(=O)c1ccc(COc2ccc(C)c(C)c2)o1,-2,0,0,-29,3,-1,.,.,.
CCc1nnc(N/N=C/c2ccccc2Cl)n1N,5,25*,-10,39,100*,24,-4,-2,-6
N#Cc1ncc(-c2ccc3c(c2)OCCOCCOCCOCCOCCO3)nc1C#N,-7,34*,-3,33,32*,-3,-3,43*,12
COc1cccc(N(C(=O)CCl)C(C(=O)NCCc2ccccc2)c2cccs2)c1 (configuration not stated),-18,99*,-5,2,87*,4,21,99*,41*
O=C(/C=C/c1ccc([N+](=O)[O-])s1)N1CCCC1,5,1,-3,-18,1,3,.,.,.
Nc1nc(CCl)nc(N(c2ccccc2)c2ccccc2)n1,-7,97*,-4,-9,90*,1,4,99*,11
CCNC(=S)NNC(=O)c1cccn(Cc2ccc(Cl)cc2Cl)c1=O,-20,-2,-2,-18,-8,6,.,.,.
Fc1ccc(-[n+]2nc(Nc3ccccc3)sc2-c2c(Cl)cccc2Cl)cc1,26,.,3,-15,2,.,.,.,.
COc1cccc(C(=O)N/N=C/c2ccc(OC)c(COc3ccccc3C(N)=O)c2)c1,-31,.,-6,-5,6,.,.,.,.
Cc1nc([N+](=O)[O-])c(SCC(N)=O)n1Cc1ccccc1,-2,-1,-4,-4,-4,2,.,.,.
CCCN(CCC)S(=O)(=O)c1nc2nc(C)cc(C)n2n1,-11,-4,20,4,-5,0,.,.,.
CCSc1ncc(/C=N/Nc2ccccc2)n1C,1,-2,-13,18,7,0,.,.,.
C/C(=N\N=C(N)N)c1cc(Cl)ccc1Cl,4,44*,3,-3,31*,8,-4,23,7
Cc1cc(C(=O)CSc2cccc[n+]2[O-])c(C)n1-c1ccc(Br)cc1,-19,0,-8,-77,7,2,.,.,.
SMILES,FID counter,Ba/F3 V617F tox,GPR7 antagonist,KLF5 inhibitor,IEC-6 cytotox,BaF3 parental,BaF3 tox 2,JAK2V617F confrm,IEC-6 cytotox cf
O=S(=O)(c1cccs1)N1CCN(c2ccc(O)cc2)CC1,4,66*,-4,-7,24*,-2,6,60*,6
O=C(N/N=C/c1ccccc1Cl)c1[nH]c2ccc(Br)cc2c1-c1ccccc1,-6,47*,-3,13,56*,21,88*,100*,70*
CS(=O)(=O)c1nc(-c2ccco2)cc(C(F)(F)F)n1,-1,42*,15*,-8,25*,21,8,70*,36*
Cc1ccc(C)c(C(=O)Cn2ncc(Cl)c(Cl)c2=O)c1,-9,12,10,-12,7,2,.,.,.
Cc1noc(C)c1CSc1nc2ccccc2c(=O)n1-c1ccccc1,-30,29*,8,7,30*,26,33*,54*,38*
NC(=O)c1cc2c3ccccc3ccn2c1-c1ccccc1,-4,70*,0,-12,38*,-5,63*,95*,61*
CCC(=O)N1CCN(c2ccc(NC(=O)c3ccc([N+](=O)[O-])o3)cc2)CC1,-3,34*,-5,4,97*,-14,45*,95*,51*
OC1(c2ccc(Cl)cc2)CCN(Cc2cn[nH]c2-c2ccc(F)cc2)CC1,10,45*,1,-13,43*,3,18,34*,26*
Cc1cc2c(cc(C(=O)OCC(=O)NCc3cccs3)n2C(C)C)o1,-12,37*,-1,58,77*,18,41*,90*,55*
COc1ccc(N(C(=O)CCl)C(C(=O)NCCc2ccccc2)c2cccs2)cc1Cl (configuration not stated),-22,101*,5,1,78*,-2,25,99*,42*
O=C(CSc1cccc2cccnc12)N/N=C/c1cccc(O)c1,-8,0,16,-12,3,2,.,.,.
CCN1C/C(=C/c2ccc(OC)c(O)c2)C(=O)/C(=C/c2ccc(OC)c(O)c2)C1,0,52*,13,27,32*,-5,13,98*,42*
COc1c(Br)cc(Br)cc1/C=N/NC(=O)c1cccnc1,-20,.,-3,-9,13,.,.,.,.
COc1ccc2c(c1)C(C)=CC(C)(C)N2C(=O)CSc1nnc(-c2ccc(C)cc2)o1,-6,0,-8,-17,0,4,.,.,.
COc1ccc(-c2[nH]ncc2CN2CCC(O)(c3ccc(Cl)cc3)CC2)cc1,5,41*,-1,-7,34*,11,34*,41*,23*
Brc1ccc(/C=N/c2nc3ccccc3n2CCN2CCOCC2)cc1,-3,-1,-7,8,-2,2,.,.,.
O=C(CN1CCOCC1)Nc1cccc(Br)c1,3,1,-19,4,-5,4,.,.,.
COc1ccc(OCCCC(=O)Nc2cccc(C(C)=O)c2)cc1,-5,73*,-5,-20,89*,-1,-6,-4,-10
